Hits are enriched below; roughly 3.5% of the tested compounds scored in any of these assays.
FBW7 activator: activators of human E3 ligase FBW7; Q969H0; 650,000 compounds, 0.13% hits; AlphaScreen FBW7–phospho-cyclin E peptide binding, activator screen; normalized activity (activation), % at 26.1 µM; AID 1259310; in the data active means normalized activity above about 1.9%;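 further: purified mutant Fbw7 with reduced substrate affinity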
GPR151 ag: activates the human receptor GPR151. activation, % at 11.2 µM. 650,000 compounds, 1% hits. PathHunter beta-arrestin GPR151 cells, luminescence. Q8TDV0; in the data active means activation above about 4.9%;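 further: 0% = median of compound wells and 100% = cells with positive control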
TEAD-YAP block: TEAD-YAP interaction inhibition. 640,000 compounds, 1.4% hits. AID 1259422. HEK-TIYL cells, TEAD-Gal4/YAP UAS-luciferase luminescence. inhibition, % at 9.12 µM; in the data active means inhibition above about 32%;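 further: 0% = median of test compound wells and 100% = reference inhibitor wells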
MITF inh: human MITF inhibition, primary screen; AlphaScreen MITF homodimerization, bead proximity signal; inhibition, % at 2.6 µM; 650,000 compounds, 0.91% hits; AID 1259374; in the data active means inhibition above about 50%;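 further: 0% = vehicle wells with protein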
Target sequence (O75030 whole entry, looked up): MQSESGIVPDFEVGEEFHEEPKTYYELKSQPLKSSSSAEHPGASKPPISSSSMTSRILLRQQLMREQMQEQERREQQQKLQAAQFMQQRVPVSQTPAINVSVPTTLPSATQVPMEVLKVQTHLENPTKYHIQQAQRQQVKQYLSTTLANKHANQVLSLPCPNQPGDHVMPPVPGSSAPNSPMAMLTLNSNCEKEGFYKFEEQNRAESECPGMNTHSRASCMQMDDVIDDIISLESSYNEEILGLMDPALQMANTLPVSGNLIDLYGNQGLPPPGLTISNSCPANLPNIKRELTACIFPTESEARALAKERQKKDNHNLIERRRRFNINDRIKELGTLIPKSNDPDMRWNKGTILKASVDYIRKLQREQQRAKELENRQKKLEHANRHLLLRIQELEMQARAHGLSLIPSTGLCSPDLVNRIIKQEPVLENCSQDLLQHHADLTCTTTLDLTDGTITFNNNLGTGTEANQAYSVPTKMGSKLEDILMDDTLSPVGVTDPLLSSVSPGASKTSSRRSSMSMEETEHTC
GPR151 confirm: human GPR151 activation, confirmation screen; shares compounds with GPR151 ag; GPR151 PathHunter beta-arrestin cells, luminescence, 90 min; % of EA-reagent control over plate median; activation, % at 11.2 µM; 6,700 tested, under 10 active;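 active means mean percent activation across replicates above the confirmation screen cutoff of 4.91%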
GPR119 ag: activates human GPR119 in a GPR151 counter-screen | AID 1508611 | GPR119 PathHunter beta-arrestin cells, luminescence, 90 min; 0 = compound-well median, 100 = enzyme-acceptor control | activation, % at 11.2 µM | 6,700 compounds, 0.3% hits | shares compounds with GPR151 ag;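 active means mean percent activation in the counterscreen above 29.09%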;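 further: counterscreen on off-target GPR119 to flag nonselective hits from the GPR151 activator screen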
* = called active by the depositor; . = no result given; ! = not active in a repeat.

SMILES	FBW7 activator	GPR151 ag	TEAD-YAP block	MITF inh	GPR151 confirm	GPR119 ag
Cc1cnc(Nc2nccc3ccccc23)nc1Nc1ccc(N2CCOCC2)cc1	0	6.0*	50*	3	0	-3
Cc1ccc(-c2ccc3c(c2)CC(CNC(=O)CCc2ccco2)O3)nc1 (stereo not drawn)	0	6.4*	-45	-1	1	13
OCCCNc1ccc2ncc(-c3ccc(F)c(Cl)c3)n2n1	0	2	-3	-11	.	.
CCCCC(C)NC(=O)C1CC(=O)N(c2ccc(OCC)cc2)C1 (stereo not drawn)	0	5.5*	7	-10	0	13
CN(CC(=O)NC1CCCCCC1)S(=O)(=O)c1ccc2nc(-c3ccccc3)[nH]c2c1	1	-1	-8	30	.	.
NC(=O)c1ccccc1NC(=O)Cc1cccs1	0	0	3	2	.	.
O=C(NCC1CCC2(CCN(C(=O)Cc3c(F)cc(F)cc3F)CC2)O1)c1ccccn1 (stereo not drawn)	0	1	2	5	.	.
CCCC(=O)Nc1nn2c(CC(C)C)nnc2s1	0	7.1*	-5	-2	1	1
O=C(Nc1ccncc1)OC1CCN(C(=O)C(O)c2ccc(Br)cc2)CC1 (stereo not drawn)	1	0	-4	-12	.	.
CC1CCC(C(=O)N2CCCC2C(=O)O)CC1 (stereo not drawn)	0	2	3	11	.	.
NC(=O)c1ccc(-c2nc3ccc(C(=O)NCCOc4ccccc4)cc3s2)cc1	0	5.7*	-33	-2	0	-3
Cc1cc(C2=NNC(=NCc3ccccc3)SC2)c(C)n1C	1	-1	1	7	.	.
Cc1ccc(-n2nc3c(c2NC(=O)c2ccc(Br)cc2)CSC3)c(C)c1	0	1	3	1	.	.
CC(=O)Nc1ccc(-c2cnc3cccc(-c4cccnc4)c3c2)cc1	0	1	0	16	.	.
COc1ccc(Cc2n[nH]c(=O)c3ccccc23)cc1OC	0	5.3*	-10	-4	1	-5
CCOc1ccc(-c2cc(=O)c3cc(NC(=O)c4ccccc4Br)ccc3o2)cc1	0	5.1*	-39	-2	-1	-11
CC(=O)OC1C(OC(=O)c2ccc(C)cc2)C(COC(=O)c2ccc(C)cc2)OC1n1cc(I)c(=O)[nH]c1=O (stereo not drawn)	0	0	4	13	.	.
Cc1ccc2c(c1)N(CC(=O)Nc1ccc(Cl)cc1)C(=O)C(C)O2 (stereo not drawn)	0	22*	8	-8	1	6
Cc1c(C(=O)NCC(C)C)sc2nc(-c3ccc(F)cc3)cn12	0	0	-27	19	.	.
COc1ccc(CNC(=O)c2noc(C)c2[N+](=O)[O-])cc1	0	5.0*	9	8	0	5
Cc1c(C(=O)OCC(=O)c2ccc(Cl)cc2)cccc1[N+](=O)[O-]	0	0	-8	13	.	.
Cc1ccc(NC(=O)c2cccs2)cc1NC(=O)c1cnccn1	0	5.9*	5	5	0	4
COc1ccccc1C(=O)Nc1ccc(I)cc1Cl	0	7.2*	-20	-23	0	12
Cc1c(C(=O)NCC2CCCO2)oc2ccc3c(c12)C=CC(C)(C)O3 (stereo not drawn)	0	10*	-73	11	-1	-2
COc1ccc(O)c(C2NC(=O)NC(C)=C2C(=O)OC(C)C)c1 (stereo not drawn)	0	0	-14	3	.	.
SMILES	FBW7 activator	GPR151 ag	TEAD-YAP block	MITF inh	GPR151 confirm	GPR119 ag
Cc1ccccc1Nc1nc(-c2c(C)nc3sccn23)cs1	0	-1	-4	-4	.	.
CCCN1C2=NS(=O)(=O)CCN2c2ccccc21	0	1	-5	-17	.	.
CCCN(C(=O)c1cccc(N)c1)c1c(C)n(C)n(-c2ccccc2)c1=O	0	5.5*	7	16	0	11
Nc1cccc(S(=O)(=O)N2CCOCC2)c1	0	0	-12	-3	.	.
CSc1cccc(NC(=O)COc2ccc(S(=O)(=O)NC3CCCCC3)cc2)c1	0	5.3*	-4	-1	2	3
CCCC/C=C\c1cnc2c(Nc3ccc(NC(C)=O)cc3)nccn12	0	3	7	-24	.	.
COC(=O)c1nnn(-c2nonc2N)c1C(=O)OC	-1	6.0*	0	2	-1	-8
CN(Cc1ccc(OCC(O)CN2CCc3ccccc3C2)cc1)Cc1nccs1 (stereo not drawn)	0	5.6*	-3	-18	-1	-15
COCc1ccc(CN2CCCC(CNS(=O)(=O)c3ccc(OC)cc3)C2)o1 (stereo not drawn)	0	4.9*	10	19	0	-5
COc1ccc(/C=C(/C#N)c2nc(C3CC3)cs2)cc1OC	1	1	-35	3	.	.
COc1cccc(N2CC(C(=O)NCCc3ccsc3)CC2=O)c1 (stereo not drawn)	0	5.5*	7	1	-1	-14
CCOC(=O)c1c(C)[nH]c(C(=O)Nc2ccc(C(C)=O)cc2)c1C	0	-1	-17	3	.	.
COCc1cc(C)nc2sc3c(=O)n(-c4ccc(C(C)=O)cc4)nnc3c12	0	5.5*	-3	0	0	5
O=C1C2ON(c3ccccc3)C(c3ccc(F)cc3)C2C(=O)N1c1ccc([N+](=O)[O-])cc1 (stereo not drawn)	0	1	-2	6	.	.
COc1ccc(-c2nc3ccccc3o2)cc1N	0	-6	19	0	.	.
O=c1[nH]c(CSc2nnc(Nc3ccccc3F)s2)nc2ccccc12	0	7.2*	-1	-19	0	4
COc1cc2nc(Nc3ccncc3)nc(Nc3ccc(N4CCOCC4)cc3)c2cc1OC	0	6.6*	-7	18	0	-2
C=CCOc1ccccc1C(c1c(C)[nH][nH]c1=O)c1c(C)[nH][nH]c1=O	-1	9.5*	5	7	0	-8
CC(=O)c1ccc(NC(=O)CSc2n[nH]c(-c3ccccc3O)n2)cc1	0	-1	0	7	.	.
COC(=O)c1c(NC(C)=O)c2c(C)c(C)sc2n1Cc1cccc(OC)c1	0	0	0	-4	.	.
O=c1cnn(-c2ccccc2)c(-c2ccccc2)c1	0	6.7*	-7	2	0	-2
CC(C)CCNC(=O)C1CC(=O)N(C2CCCCCC2)C1 (stereo not drawn)	0	10*	0	1	0	2
